Test systems include SR leukemia; RPMI-8226 leukemia; OVCAR-8 ovarian; OVCAR-5 ovarian; OVCAR-4 ovarian; SK-OV-3 ovarian; IGROV1 ovarian; OVCAR-3 ovarian; HS 578T breast; NCI/ADR-RES ovarian; T-47D breast; BT-549 breast; MDA-MB-435 melanoma; SW-620 colon; MCF7 breast; HCT-116 colon; HCC-2998 colon; KM12 colon.
Experiment in all cases: NCI-60 one-dose screen, 48 h (100 = growth as untreated, 0 = no growth, -100 = all killed)
Common to all, as to settings: 10 µM unless noted

The panel holds about 83,000 compounds, 20% with a hit somewhere; the sample as a whole holds those more often.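 Note: values are percent growth. 100 is the growth of untreated cells, values between 100 and 0 indicate rising inhibition; between -100 and 0 indicates cell death.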 Unmarked numbers belong to inactive results. Active and inactive are the calls of the source. The calls were made as follows: active = growth percent below 10; inactive = the rest.

With `COc1ccc(/C=N/Nc2c3ccccc3nc3ccccc23)cc1`, the growth in the experiment on SR leukemia is 95.6%; in the experiment on RPMI-8226 leukemia, 83.8%; in the experiment on OVCAR-8 ovarian, 97%; in the experiment on OVCAR-5 ovarian, 111%; in the experiment on OVCAR-4 ovarian it was 81.7%; in the experiment with SK-OV-3 ovarian it was 90.8%. The growth with IGROV1 ovarian was 88.2%; in the experiment on OVCAR-3 ovarian, 91.7%; in the experiment on HS 578T breast, 93.1%; in the experiment with NCI/ADR-RES ovarian, 102%; in the experiment on T-47D breast, 87.5%; in the experiment with BT-549 breast, 92.2%. Besides, the growth in the experiment on MDA-MB-435 melanoma was 97%; in the experiment with SW-620 colon, 97.7%; with MCF7 breast, 81.9%; in the experiment on HCT-116 colon, 97.4%; in the experiment on HCC-2998 colon it was 105%; in the experiment on KM12 colon, 91.4%.
Take `COC(=O)c1nc(-c2ccccc2)oc1S(=O)(=O)N1CCCC(C)C1` (configuration not stated): the growth in the experiment with SR leukemia was 0.921% (active); with RPMI-8226 leukemia it was 51%; with OVCAR-8 ovarian it was 81.9%; in the experiment with OVCAR-5 ovarian, 87.4%; with OVCAR-4 ovarian, 83.2%; with SK-OV-3 ovarian it was 110%. Besides, the growth in the experiment on IGROV1 ovarian was 64%; with OVCAR-3 ovarian it was 48.9%; in the experiment on HS 578T breast, 104%; in the experiment on NCI/ADR-RES ovarian it was 100%; in the experiment on T-47D breast it was 69.2%; with BT-549 breast, 75%. Further, the growth with MDA-MB-435 melanoma is 84.5%; with SW-620 colon, 35.4%; with MCF7 breast, 47.3%; in the experiment on HCT-116 colon, 63.9%; with HCC-2998 colon, 104%; with KM12 colon, 97.7%.
Regarding `CC1=C(Cl)C(=O)c2cc(C)ccc2C1=O`, the growth in the experiment on SR leukemia is 89.3%; in the experiment on RPMI-8226 leukemia, 99.6%; in the experiment with OVCAR-8 ovarian it was 92.4%; in the experiment on OVCAR-5 ovarian, 107%; in the experiment with OVCAR-4 ovarian, 103%; with SK-OV-3 ovarian, 105%. Moreover, the growth in the experiment with IGROV1 ovarian is 103%; with OVCAR-3 ovarian, 105%; in the experiment on HS 578T breast it was 104%; in the experiment with NCI/ADR-RES ovarian, 105%; in the experiment on T-47D breast, 96.9%; in the experiment on BT-549 breast it was 97.9%. The growth in the experiment with MDA-MB-435 melanoma was 105%; in the experiment on SW-620 colon, 105%; in the experiment with MCF7 breast it was 91.2%; in the experiment on HCT-116 colon it was 106%; with HCC-2998 colon it was 104%; in the experiment with KM12 colon, 102%.
As to `Fc1cccc(-c2nc(-c3c[nH]c4ncccc34)cs2)c1`, the growth in the experiment on SR leukemia was 84.3% [100 µM]; in the experiment with RPMI-8226 leukemia, 68.4% [100 µM]; in the experiment on OVCAR-8 ovarian, 45.3% [100 µM]; with OVCAR-5 ovarian, 74.9% [100 µM]; in the experiment on OVCAR-4 ovarian, 9.43% [100 µM] (active); with SK-OV-3 ovarian, 55.9% [100 µM]. Also, the growth in the experiment with IGROV1 ovarian is 81.5% [100 µM]; in the experiment on OVCAR-3 ovarian, 36.1% [100 µM]; in the experiment on HS 578T breast it was 46.5% [100 µM]; in the experiment on NCI/ADR-RES ovarian it was 48.1% [100 µM]; in the experiment with T-47D breast, 40.5% [100 µM]; in the experiment with BT-549 breast, 65.6% [100 µM]. Besides, the growth in the experiment on MDA-MB-435 melanoma is 50.4% [100 µM]; in the experiment on SW-620 colon, 56% [100 µM]; with MCF7 breast, 44.6% [100 µM]; in the experiment with HCT-116 colon, 33.8% [100 µM]; with HCC-2998 colon, 89% [100 µM]; with KM12 colon, 56.6% [100 µM].
Turning to `COC(=O)Cn1c2c(c3c(OC)cccc31)C(=O)c1ccccc1-2`, the growth was 84.8% in the experiment on SR leukemia; 85.3% in the experiment on RPMI-8226 leukemia; 107% with OVCAR-8 ovarian; 81.1% with OVCAR-5 ovarian; 101% with OVCAR-4 ovarian; 96.9% with SK-OV-3 ovarian. Besides, the growth in the experiment on IGROV1 ovarian is 110%; in the experiment with OVCAR-3 ovarian, 116%; in the experiment with HS 578T breast, 97.2%; with NCI/ADR-RES ovarian it was 95.5%; with T-47D breast, 89.7%; in the experiment on BT-549 breast, 103%. Moreover, the growth in the experiment on MDA-MB-435 melanoma is 112%; in the experiment on SW-620 colon it was 96.9%; with MCF7 breast it was 85.9%; in the experiment on HCT-116 colon, 89.1%; in the experiment on HCC-2998 colon it was 89.8%; in the experiment with KM12 colon, 107%.
Regarding `NC(=O)c1ccccc1OCC(=O)Nc1ccc(Cl)c(Cl)c1`, the growth with SR leukemia is 71.4%; with RPMI-8226 leukemia, 66.5%; with OVCAR-8 ovarian, 91.9%; in the experiment with OVCAR-5 ovarian it was 119%; with OVCAR-4 ovarian it was 96.5%; in the experiment with SK-OV-3 ovarian, 96.9%. Further, the growth with IGROV1 ovarian was 84.2%; in the experiment on OVCAR-3 ovarian it was 95.4%; with HS 578T breast, 98.7%; in the experiment with NCI/ADR-RES ovarian it was 107%; in the experiment on T-47D breast, 79.8%; in the experiment with BT-549 breast it was 93.2%. The growth is 103% in the experiment with MDA-MB-435 melanoma; 102% in the experiment with SW-620 colon; 79.7% in the experiment on MCF7 breast; 100% in the experiment on HCT-116 colon; 103% in the experiment on HCC-2998 colon; 100% with KM12 colon.
Regarding `O=c1ccc2ccc(OCCN3CCCCC3)cc2o1`, the growth was -35.7% (active) in the experiment on SR leukemia; -23.8% (active) in the experiment with RPMI-8226 leukemia; 95.2% with OVCAR-8 ovarian; 102% with OVCAR-5 ovarian; 113% in the experiment on OVCAR-4 ovarian; 82.7% in the experiment on SK-OV-3 ovarian. Also, the growth in the experiment on IGROV1 ovarian was 110%; in the experiment with OVCAR-3 ovarian, 113%; in the experiment on HS 578T breast, 96.5%; in the experiment with NCI/ADR-RES ovarian, 99.9%; with T-47D breast it was 95.5%; in the experiment with BT-549 breast, 100%. Moreover, the growth in the experiment on MDA-MB-435 melanoma is 101%; in the experiment on SW-620 colon, 93.9%; in the experiment with MCF7 breast it was 106%; in the experiment with HCT-116 colon, 89%; in the experiment with HCC-2998 colon, 98%; in the experiment on KM12 colon, 104%.
With `COc1cc(Cc2cc(-c3ccccc3)nn(Cc3ccccc3)c2=O)cc(OC)c1OC`, the growth in the experiment with SR leukemia is 36%; with RPMI-8226 leukemia it was 24.8%; with OVCAR-8 ovarian, 31.9%; with OVCAR-5 ovarian, 69.7%; in the experiment on OVCAR-4 ovarian, 35.3%; in the experiment on SK-OV-3 ovarian, 82.3%. Also, the growth in the experiment on IGROV1 ovarian was 53.1%; in the experiment with OVCAR-3 ovarian, 46.9%; in the experiment with HS 578T breast, 74.9%; with NCI/ADR-RES ovarian, 30.5%; in the experiment on T-47D breast it was 6.19% (active); with BT-549 breast it was 53.8%. For the same molecule, the growth with MDA-MB-435 melanoma is 44.9%; in the experiment on SW-620 colon, 50.1%; with MCF7 breast, 24.5%; with HCT-116 colon, 23.3%; in the experiment with HCC-2998 colon, 64.2%; in the experiment with KM12 colon, 32.9%.
As for `COc1ccc(C=Nc2c(C(=O)Nc3cccc(Cl)c3C)sc3nc(C)c(C(=O)/C=C/c4ccc(OC)cc4)cc23)cc1`, the growth was 30.8% in the experiment with SR leukemia; 14.9% in the experiment on RPMI-8226 leukemia; 21% with OVCAR-8 ovarian; 31.3% in the experiment with OVCAR-5 ovarian; 58.2% with OVCAR-4 ovarian; 40.9% in the experiment with SK-OV-3 ovarian. Further, the growth with IGROV1 ovarian was 38.3%; in the experiment on OVCAR-3 ovarian, 4.94% (active); in the experiment on HS 578T breast, -1.89% (active); with NCI/ADR-RES ovarian, 10.9%; with T-47D breast, 24.3%; with BT-549 breast it was 40%. The growth in the experiment with MDA-MB-435 melanoma was -65.8% (active); in the experiment on SW-620 colon, 12.4%; with MCF7 breast, 11.8%; in the experiment on HCT-116 colon, 23%; in the experiment on HCC-2998 colon, 57.6%; with KM12 colon, 12.4%.

(Values after PubChem BioAssay (NCI).)
